Cycloheximide cs: affects cycloheximide protein synthesis inhibition readout, counter-screen | 12% of 300,000 active | AID 2314 | cell reporter, cycloheximide protein synthesis inhibition counterscreen | max response, %; in the data active means max response mostly above about 13%, no sharp cut-off; inactive means mostly below about 14%; further: read at 38.3 µM for the half of the compounds with a filed dose; 0% is about no effect
Pf growth 48h: inhibits P. falciparum growth in the first generation, 48 h; Potency, µM (titrated, usually from 28.7 µM), for the others: at the top dose activity change, negative = inhibition, hits mostly inhibitors; P. falciparum luciferase growth in erythrocytes, 48 h; 5.9% of 310,000 active; further: potency means the concentration at half of the fitted maximal effect; on the % scale 0 is the no-effect control and ±100 the full control effect
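Parasite viability was followed by luminescence of a genomically integrated firefly luciferase. Cultures held 0.1% parasitemia at 2% hematocrit (final), incubated under 5% CO2 at 37 C.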
Shiga inhibitor: inhibitors of Shiga toxin in Vero cells; Vero cells, Shiga toxin protein synthesis inhibition reporter; inhibition, % at 38.7 µM; 9.2% of 290,000 active; AID 2315; in the data active means inhibition mostly above about 28%, no sharp cut-off; inactive means mostly below about 43%; further: 0% is about no effect
Pf growth 96h: P. falciparum growth inhibition at 96 hour, primary screen for plastid delayed-death inhibitors | P. falciparum luciferase reporter growth, 96 h | Potency, µM (top dose mostly 28.7 µM), for inactives: at the top dose activity change, negative = inhibition, most hits filed as inhibitors | 6.9% of 320,000 active | AID 504834; further: potency means the concentration at half of the fitted maximal effect; on the % scale 0 is the no-effect control and ±100 the full control effect
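Cell-based qHTS: luciferase-tagged P. falciparum in erythrocytes (2% hematocrit, 0.05% parasitemia final) incubated with compounds for 96 hours, 37 C, 5% CO2; luciferase detection reagent then added and luminescence measured.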
Starred values were filed as active, the others as inactive; ? = inconclusive; nt = no result shown; [ ] = another dose, or the depositor's remark. Compounds with a hit are over-represented: about 21% of the library has one in this group of screens. Unless noted, the call rests on the fitted dose curve; in most records, active means well fitted inhibition curve with a large enough effect; inconclusive means small, poorly fitted or top-dose-only effect, or another doubt; inactive means no such curve, though single readings can be large or run the other way.

SMILES	Cycloheximide cs	Pf growth 48h	Shiga inhibitor	Pf growth 96h
CC(C)(C)OC(=O)C(Br)CCBr (stereo not drawn)	-8	nt	-15	nt
CCC1CCCCN1Cc1nc2ccccc2c(=O)n1CC(C)=O (stereo not drawn)	34*	?	75*	?
C/C(=C/C(=O)O)C(=O)Nc1cccc(C(F)(F)F)c1	-3	2%	34	29%
CC(C)(C)c1csc(NC(=O)c2c(F)c(F)c(F)c(F)c2F)n1	-3	-8%	-13	0%
Cc1cccc(-n2cnc3cc([N+](=O)[O-])ccc32)c1	12*	17%	14	3%
COc1cc(NC(=O)CN2C(=O)NC(c3ccccc3)(c3ccccc3)C2=O)c(C)cc1[N+](=O)[O-]	1	?	-11	?
O=C(N/N=C/c1ccc([N+](=O)[O-])o1)C1CC1	11	0%	-5	4.1µM*
Cc1ccc2cc3c(NC(=O)c4ccco4)nn(C)c3nc2c1	-3	?	-19	8.3µM*
C=CCN(C(=O)CNC(=O)c1ccco1)C(C(=O)NC1CCCCC1)c1cccnc1 (stereo not drawn)	-3	-4%	-9	16%
S=C(NCc1ccco1)N1CCN(c2nc(-c3ccc(Cl)cc3)cs2)CC1	38	-20%	68	-62%
Cc1ccc(NC(=O)C2CCCN2c2nn3c(=O)cc(C)nc3s2)cc1 (stereo not drawn)	-1	14%	-5	12µM*
C=C1CCC2C(C)(C)[C@@H](O)CC[C@@]2(C)[C@@H]1COc1ccc2ccc(=O)oc2c1 (stereo partly drawn)	-6	12µM*	2	5.2µM*
O=C(OC[C@@H]1CCCN2CCCC[C@H]12)c1cc2ccccc2oc1=O	-1	10%	-8	-7%
CC(C)c1ccccc1NCC(=O)N1CCN(Cc2ccccc2)CC1	5	-9%	21	-24%
COc1ccc(-c2nc(CS(=O)CC(=O)NC3CCCc4ccccc43)c(C)o2)cc1OC (stereo not drawn)	-7	nt	-16	?
CC1(c2ccccc2)NC(=O)N(CC(=O)NNC(=O)c2cccc(Cl)c2)C1=O (stereo not drawn)	nt	15%	nt	23%
CN(/N=C/c1cccc(Br)c1)C1=NS(=O)(=O)c2ccccc21	-1	?	-13	42%
CCn1cc(C(=O)N[C@@H](CCSC)C(=O)NCCCn2ccnc2)c(=O)c2cc3c(cc21)OCO3	-7	11%	-3	-22%
CCN1CCN(c2oc(/C=C/c3ccccc3)nc2C#N)CC1	42*	-2%	38	6%
O=C(NCC1CCCN1S(=O)(=O)c1cccs1)C(=O)Nc1ccc(F)cc1F (stereo not drawn)	nt	-7%	nt	18%
Cc1nn(CCOc2cccc(Br)c2)c(C)c1[N+](=O)[O-]	2	?	27	62%[5.75 µM]
Cc1ccc([N+](=O)[O-])cc1NC(=O)c1ccc(C(C)(C)C)cc1	10	?	-2	?
CC(=O)Nc1c(I)c(C(=O)N[C@H]2C(O)O[C@H](CO)[C@@H](O)[C@@H]2O)c(I)c(N(C)C(C)=O)c1I (stereo partly drawn)	nt	14%	nt	118%
O=C(CN(Cc1ccc(F)cc1)C(=O)CCC(=O)Nc1nccs1)NCc1ccccc1	-6	-17%	4	-28%
CSc1ccccc1C(=O)C1CCCN(C(=O)CCc2cccnc2)C1 (stereo not drawn)	24*	113%	50	?
SMILES	Cycloheximide cs	Pf growth 48h	Shiga inhibitor	Pf growth 96h
CCOC(=O)c1c(NC(=O)c2ccccc2N(C)S(=O)(=O)c2ccccc2)sc2c1CCCC2	-6	?	-9	?
Cc1nn(-c2nc3ccccc3[nH]2)c(N)c1-c1ccc(Cl)cc1	46*	-63%	82*	?
CC(C)(O)C(=O)NN(Cc1ccccc1)c1ccccc1	28*	12%	33*	-17%
O=C(CSc1nnnn1C1CCCC1)c1ccc2c(c1)OCCO2	33*	130%	50	?
COCCNc1oc(/C=C/c2ccccc2)nc1C#N	56*	123%	113*	150%
O=c1[nH]cnc2nn(-c3ccccc3)nc12	14	275%	84*	nt
COc1ccc(S(=O)(=O)N2CCN(C(=S)NC3CCCCC3)CC2)cc1	0	0.93µM*	5	6%
